Furin inh = inhibitors of human furin. P09958. purified furin, fluorogenic substrate cleavage. inhibition, % at 20 µM or 30 µM. 220,000 compounds, 0.061% hits. AID 463115; in the data active means inhibition above about 25%
Target sequence (P09958 108-714 limits assumed): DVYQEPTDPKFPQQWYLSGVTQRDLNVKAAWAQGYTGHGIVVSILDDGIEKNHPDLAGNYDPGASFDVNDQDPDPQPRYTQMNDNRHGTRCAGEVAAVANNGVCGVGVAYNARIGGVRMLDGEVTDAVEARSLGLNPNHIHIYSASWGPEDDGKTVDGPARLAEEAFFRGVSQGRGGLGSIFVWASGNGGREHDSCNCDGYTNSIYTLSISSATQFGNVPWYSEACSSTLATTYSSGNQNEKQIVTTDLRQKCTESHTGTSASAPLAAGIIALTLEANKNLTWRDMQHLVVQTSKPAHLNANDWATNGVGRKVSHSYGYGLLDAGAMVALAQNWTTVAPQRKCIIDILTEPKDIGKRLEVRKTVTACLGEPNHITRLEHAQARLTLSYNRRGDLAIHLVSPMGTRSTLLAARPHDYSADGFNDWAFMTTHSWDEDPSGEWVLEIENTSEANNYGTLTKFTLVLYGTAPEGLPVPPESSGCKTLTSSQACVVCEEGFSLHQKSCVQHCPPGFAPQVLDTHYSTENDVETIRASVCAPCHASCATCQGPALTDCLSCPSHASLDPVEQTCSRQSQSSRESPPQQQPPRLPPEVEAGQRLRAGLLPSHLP
Wee1 stabilizer = blocks degradation of human Wee1 kinase; 220,000 compounds, 1.2% hits; P30291; reporter increase, % at 5 µM; HeLa Luc-Wee1K328M stability, luciferase luminescence; 100% = proteasome inhibitor MG132 effect;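 active means activation above the mean of all tested compounds plus 3 SD, set per screening run, cut at about 8.8% in these data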;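 further: cells exposed to compound for 20 h before luminescence read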
HSV augment = HSV replication enhancement; HSV replication augmentation in cells, fold increase; maximum fold increase; 220,000 compounds, 0.005% hits; AID 1956; in the data active means maximum fold increase above about 1.5; tested in PC3 cells
EP2 antag = blocks the human prostaglandin E2 receptor EP2; P43116; C6 glioma cells expressing human EP2, cAMP TR-FRET; cells stimulated with saturating PGE2; inhibition, % at 25 µM; 260,000 compounds, 0.52% hits; AID 1422;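 active means percent inhibition above 40 after rounding to a whole number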;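 further: rat C6 glioma host cells with rolipram phosphodiesterase inhibitor present; the protocol text gives 20 µM as final concentration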
EP2 modulator = EP2 receptor (human) modulation; AID 940; EP2-expressing cells, cAMP HTRF FRET, PGE2 co-stimulation; induction, % at 25 µM; 260,000 compounds, 0.83% hits; P43116;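 active means compounds whose cAMP rise, as percent of the full-agonist control response, exceeds 60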;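 further: rat C6 glioma line stably carrying human EP2 under a CMV promoter; the protocol text gives 20 µM as final concentration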
NCF1 inh = inhibitors of human p47phox binding. 220,000 compounds, 0.53% hits. P14598. AID 1274. inhibition, % at 24.7 µM. p47phox/p22phox peptide binding, fluorescence polarization, 2 h;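 active means inhibition above about 30%, limit read from the data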
A number is an active result. Only some compounds are listed: those with a hit (about 2.8% of all), similar ones and a draw of the others.

Results for CCOC(=O)c1sc(NC(=O)C(C)C)c(C(=O)OCC)c1C ?
EP2 antag: inactive; EP2 modulator: inactive

How did CCOC(=O)CN1C(=O)S/C(=C/c2cccc([N+](=O)[O-])c2O)C1=O do in these assays?
Furin inh: inactive; Wee1 stabilizer: 10; HSV augment: inactive; EP2 antag: inactive; EP2 modulator: inactive; NCF1 inh: inactive

Results for Cc1cccc(N=Nc2c(C)c(C#N)c(O)[nH]c2=O)c1 ?
Furin inh: inactive; Wee1 stabilizer: inactive; HSV augment: inconclusive; EP2 antag: inactive; EP2 modulator: inactive; NCF1 inh: 79

Results for COc1cc2cc(C)c3nnc(SCC(=O)NNC(C)=O)n3c2cc1OC ?
EP2 antag: inactive; EP2 modulator: inactive

What do the screens show for `COc1cc(/C=C2\SC(=S)N(N3CCOCC3)C2=O)ccc1O`?
Furin inh: inactive; Wee1 stabilizer: 9.0; HSV augment: inconclusive; EP2 antag: inactive; EP2 modulator: inactive; NCF1 inh: inactive

What do the screens show for `O=C(Nc1nnc(-c2ccco2)s1)c1ccccc1`?
Furin inh: inactive; Wee1 stabilizer: inactive; HSV augment: inactive; EP2 antag: 46.2; EP2 modulator: inactive; NCF1 inh: inactive

What do the screens show for `Cn1c(=O)n(CC(=O)N2CCCC(c3ccccc3)C2)c2cccnc21` (centres undefined)?
EP2 antag: inactive; EP2 modulator: inactive

How did FC(F)(F)c1cc(-c2ccccc2)nc(N2CCCCC2)n1 do in these assays?
Furin inh: inactive; Wee1 stabilizer: inactive; HSV augment: inactive; EP2 antag: inactive; EP2 modulator: inactive; NCF1 inh: inactive

How did CCOC(=O)C1C(=O)CC(=O)CC1CC(C)SCC (centres undefined) do in these assays?
Furin inh: inactive; Wee1 stabilizer: inactive; HSV augment: inactive; EP2 antag: inactive; EP2 modulator: inactive; NCF1 inh: 79

How did Cc1cc(-c2n[nH]c(=S)n2Cc2ccccc2)cs1 do in these assays?
Furin inh: inactive; Wee1 stabilizer: inactive; HSV augment: inactive; EP2 antag: inactive; EP2 modulator: inactive; NCF1 inh: 41

What do the screens show for `N#CC1(Cc2ccc(Cl)cc2)c2ccccc2C=CN1C(=O)c1ccccc1` (centres undefined)?
Furin inh: inactive; Wee1 stabilizer: inactive; HSV augment: inactive; EP2 antag: inactive; EP2 modulator: 63.4; NCF1 inh: inactive

How did CC(C)[C@]1(Cl)CC[C@H]2[C@]3(C)CCC[C@@](C)(C(=O)O)[C@H]3C[C@@H](Cl)[C@]2(Cl)[C@H]1Cl do in these assays?
EP2 antag: 47.6; EP2 modulator: inactive

What do the screens show for `C[N+]1(CCCC[N+]2(C)CCCCCCC2)CCCCCCC1`?
EP2 antag: 46; EP2 modulator: inactive

Results for COC(=O)C(=O)Nc1nnc(-c2cccs2)s1 ?
EP2 antag: inactive; EP2 modulator: inactive

How did CC(C)(C)OC(=O)N1CCC[C@H]1C(=O)NCc1ccc(Cl)cc1Cl do in these assays?
Furin inh: inactive; Wee1 stabilizer: 10; HSV augment: inactive; EP2 antag: inactive; EP2 modulator: inactive; NCF1 inh: inactive

How did Clc1ccc(-n2nnc(-c3cccnc3Cl)n2)cn1 do in these assays?
Furin inh: inactive; Wee1 stabilizer: inactive; HSV augment: inactive; EP2 antag: inactive; EP2 modulator: inactive; NCF1 inh: inactive

Results for CN1CCN(S(=O)(=O)c2ccc(NC(=O)Nc3cccc(Cl)c3)cc2)CC1 ?
Furin inh: inactive; Wee1 stabilizer: inactive; HSV augment: inactive; EP2 antag: 43; EP2 modulator: inactive; NCF1 inh: inactive

Results for O=[N+]([O-])c1ccc(-c2nnc(-c3ccccc3)c(NCCCO)n2)cc1 ?
Furin inh: inactive; Wee1 stabilizer: inactive; HSV augment: inactive; EP2 antag: inactive; EP2 modulator: inactive; NCF1 inh: inactive

Results for O=C(CSc1nnc(NC(=O)c2c(F)cccc2F)s1)Nc1ccc(F)cc1 ?
Furin inh: inactive; Wee1 stabilizer: 10.2; HSV augment: inactive; EP2 antag: inactive; EP2 modulator: inactive; NCF1 inh: inactive

Results for CN(C)c1ccc(N=Cc2nc(-c3ccccc3)oc2O)cc1 ?
Furin inh: inactive; Wee1 stabilizer: inactive; HSV augment: inconclusive; EP2 antag: inactive; EP2 modulator: inactive; NCF1 inh: 58

Results for Cc1ccc2oc(=O)c3cc(C(=O)NCCCN4CCc5ccccc5C4)sc3c2c1 ?
Furin inh: inactive; Wee1 stabilizer: inactive; EP2 antag: inactive; EP2 modulator: inactive; NCF1 inh: inactive

What do the screens show for `COC(=O)CCN(C(=O)c1ccc(C)c([N+](=O)[O-])c1)c1ccccn1`?
Furin inh: inactive; Wee1 stabilizer: 10.0; HSV augment: inactive; EP2 antag: inactive; EP2 modulator: inactive; NCF1 inh: inactive

What do the screens show for `Cc1cc(C)c2c(=O)[nH]c(SCC(=O)c3ccc(F)c(C)c3)nc2n1`?
Furin inh: inactive; Wee1 stabilizer: inactive; HSV augment: inactive; EP2 antag: inactive; EP2 modulator: inactive; NCF1 inh: 38

How did CC1=CC(C)(C)N(S(=O)(=O)c2ccc(C)cc2)c2ccccc21 do in these assays?
Furin inh: inactive; Wee1 stabilizer: inactive; HSV augment: inactive; EP2 antag: inactive; EP2 modulator: inactive; NCF1 inh: inactive

Results for Cc1nc2c(sc3nc4c(cc32)COC(C)(C)C4)c(=O)n1CC(=O)NCc1ccco1 ?
Furin inh: inactive; Wee1 stabilizer: 9.3; HSV augment: inactive; EP2 antag: inactive; EP2 modulator: inactive; NCF1 inh: inactive

How did CC(OC(=O)c1cccc(S(=O)(=O)Nc2cccc(C(F)(F)F)c2)c1)C(=O)Nc1ccc2c(c1)OCCO2 (centres undefined) do in these assays?
Furin inh: inactive; Wee1 stabilizer: 9.2; HSV augment: inactive; EP2 antag: inactive; EP2 modulator: inactive; NCF1 inh: inactive

Results for COc1ccc(C2(NC(=O)c3c(C)noc3C)CCCCC2)cc1 ?
EP2 antag: inactive; EP2 modulator: inactive

Results for O=C(NNC(=O)c1ccc2ncccc2c1)c1ccc(Cl)cc1 ?
Furin inh: inactive; Wee1 stabilizer: inactive; HSV augment: inactive; EP2 antag: inactive; EP2 modulator: inactive; NCF1 inh: inactive

What do the screens show for `CCC(CC)c1nnc(NC(=O)c2ccc(OC)c(OC)c2)s1`?
EP2 antag: inactive; EP2 modulator: inactive

What do the screens show for `CC1CCN(C(=O)c2ccc(NC(=O)C(=O)NC(C)(C)C)cc2)CC1`?
EP2 antag: inactive; EP2 modulator: inactive

Results for COc1cccc(/C=N/NC(=O)NC2CCCCC2)c1O ?
Furin inh: inactive; Wee1 stabilizer: 10; HSV augment: inactive; EP2 antag: inactive; EP2 modulator: inactive; NCF1 inh: inactive

Results for Cc1nnc(NC(=O)CC2CC3CCC2C3)s1 (centres undefined) ?
EP2 antag: inactive; EP2 modulator: inactive

Assay outcomes from PubChem BioAssay.
